# HP1b binding inh: HTS for Inhibitors of HP1-beta Chromodomain Interactions with Methylated Histone Tails; Chromobox protein homolog 1 (Homo sapiens), P83916; AlphaScreen HP1-beta / biotin-H3K9me3 peptide binding; Potency, µM (doses to about 114 µM), hits mostly inhibitors; hit rate 0.56% among 390,000; AID 540317, 2011; also: nearly all actives have a fitted effect of over 70% in size
# Target sequence (P83916 whole entry, looked up): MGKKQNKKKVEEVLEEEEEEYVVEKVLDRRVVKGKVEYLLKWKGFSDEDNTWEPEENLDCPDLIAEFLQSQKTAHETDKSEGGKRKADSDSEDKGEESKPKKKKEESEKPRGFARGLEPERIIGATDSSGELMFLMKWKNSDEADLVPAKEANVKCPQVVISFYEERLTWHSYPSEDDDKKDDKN
#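 AlphaScreen: HP1-beta (50 nM) preformed 30 min with biotin-H3(1-18)K9me3 peptide (50 nM) in PBS pH 7.4, 0.01% Tween-20. Compound added for 30 min at RT, then streptavidin donor/nickel chelate acceptor beads (10 ug/mL) for 30 min.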
# JMJD2A Tudor inh: qHTS Assay for Inhibitors of JMJD2A-Tudor Domain; Lysine-specific demethylase 4A (Homo sapiens), O75164; AlphaScreen JMJD2A-Tudor / H3K4me3 peptide binding; Potency, µM (highest dose often 114 µM), usual class: inhibitors; hit rate 4.4% among 390,000; AID 504339, 2011; also: nearly all actives have a fitted effect of over 50% in size
# Sfp PPTase inh: qHTS Assay for Inhibitors of Bacillus subtilis Sfp phosphopantetheinyl transferase (PPTase). 4'-phosphopantetheinyl transferase ffp (Bacillus subtilis), Q9F4F7. Biochemical Sfp PPTase activity, qHTS. Potency, µM, most hits filed as inhibitors. hit rate 3.5% among 310,000. AID 1490, 2009;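 also: the enzyme is Sfp with the accession as filed and its product quenches rhodamine fluorescence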
#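 Sfp 15 nM + cpd, 15 min RT; start w/ rhodamine-CoA 5 uM, BHQ-2-YbbR 12.5 uM (final); 50 mM Hepes pH 7.6, 10 mM MgCl2, 0.01% NP-40, 0.01% BSA; read 525/598 nm at 0 and 30 min.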
# ALOX12 inh: Primary qHTS assay for inhibitors of human arachidonate 12S-lipoxygenase (ALOX12): Round 2; Polyunsaturated fatty acid lipoxygenase ALOX12 (Homo sapiens), P18054; purified 12hLO, xylenol orange hydroperoxide absorbance; Potency, µM (titrated, usually from 108 µM), hits mostly inhibitors; hit rate 1.1% among 580,000
#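 Purified human 12hLO at 150 nM in 25 mM Hepes, 0.01% Triton X-100, pH 7.0, preincubated 15 min at room temperature with compound. Reaction started with 40 uM arachidonic acid, 30 min at room temperature. Hydroperoxide measured by Fe-xylenol orange, 573/405 nm absorbance ratio.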
# G9a block: qHTS Assay for Inhibitors of Histone Lysine Methyltransferase G9a | G9a H3K9 monomethylation, AlphaScreen, 2 h | Potency, µM (titrated, usually from 102 µM), most hits filed as inhibitors | hit rate 8.8% among 350,000 | AID 504332, 2011; also: nearly all actives have a fitted effect of over 75% in size
# Target sequence (Q96KQ7 913-1193 limits assumed): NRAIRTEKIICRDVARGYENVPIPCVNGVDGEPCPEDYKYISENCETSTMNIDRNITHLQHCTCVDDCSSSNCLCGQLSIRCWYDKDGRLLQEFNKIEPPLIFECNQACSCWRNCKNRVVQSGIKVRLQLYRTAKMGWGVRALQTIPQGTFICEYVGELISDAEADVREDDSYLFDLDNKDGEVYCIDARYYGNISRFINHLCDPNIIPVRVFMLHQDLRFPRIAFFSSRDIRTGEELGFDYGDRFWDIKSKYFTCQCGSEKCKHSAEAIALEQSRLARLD
#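 Compounds were preincubated with 20 nM G9a for 15 min, after which biotinylated H3K9 peptide (500 nM) and SAM (20 uM) started a 2 h room-temperature reaction. Monomethylated product was quantified by antibody-based AlphaScreen chemiluminescence.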
# BAZ2B inh: qHTS Assay for Inhibitors of BAZ2B. Potency, µM (highest dose often 114 µM), most hits filed as inhibitors. hit rate 4.4% among 360,000. Bromodomain adjacent to zinc finger domain protein 2B (Homo sapiens), Q9UIF8. AID 504333, 2011. AlphaScreen BAZ2B-H3K14Ac peptide displacement; also: nearly all actives have a fitted effect of over 60% in size
#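 In this displacement format the biotinylated H3(5-23) peptide acetylated at Lys14 serves as ligand at 50 nM, with BAZ2B at 50 nM in PBS pH 7.4 containing 0.01% Tween-20. Donor and acceptor beads are 10 ug/mL final.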
# Numbers stand for hits; – = inactive; ? = inconclusive; · = no result given; ! = not active in a repeat; [ ] = remark or other dose. Only some compounds are listed: those with a hit (about 8.7% of all), similar ones and a draw of the others. Calls follow the shape of the dose curve; as a rule, active = well fitted curve in the direction sought with a large enough effect; inconclusive = small, poorly fitted or top-dose-only effect, or another doubt; inactive = no such curve, though single readings can be large; an effect the other way counts as inactive or inconclusive.
SMILES,HP1b binding inh,JMJD2A Tudor inh,Sfp PPTase inh,ALOX12 inh,G9a block,BAZ2B inh
Nn1c(COc2cccc(Br)c2)nnc1SCC(=O)N1CCc2ccccc2C1,–,–,–,–,40µM,–
Cc1ccc(NC(=O)C(Cc2ccccc2)n2cccc2)cc1 (stereo unspecified),–,–,–,?,–,–
Cc1ccc(SC2=C(N(C)C)C(=O)c3ccccc3C2=O)cc1,?,5.6µM,·,10µM,·,·
Cc1sc2nc(CSC(C)C(=O)Nc3ccccn3)[nH]c(=O)c2c1C (stereo unspecified),–,–,·,?,7.94µM,–
COc1ccc(N=Cc2c(O)n(-c3cccc(C)n3)c(=O)c3ccccc23)cc1,–,–,–,?,?,–
Cc1oc(-c2ccccc2)nc1CC(=O)NC(C)CN1CCOCC1 (stereo unspecified),·,·,·,–,·,·
CC(=O)N(C(C)=O)N1C(=O)/C(=C/c2ccc(Cl)cc2)SC1=S,10µM,11µM,–,·,14µM,28µM
COC(=O)C(Cc1cncn1COCc1ccccc1)NC(=O)OC(C)(C)C (stereo unspecified),–,?,–,–,28µM,79µM
CCOC(=O)C1=NN(C(C)=O)C2(CC(=O)N(c3cc(C)cc(C)c3)C2=O)C1 (stereo unspecified),–,–,–,–,–,–
COCc1nnc(NC(=O)c2ccc(S(=O)(=O)N(C)C3CCCCC3)cc2)o1,–,79µM,–,–,?,?
O=C1C2C3C=CC(CC3)C2C(=O)N1c1nccs1 (stereo unspecified),–,50µM,–,–,–,45µM
O=C(c1ccc(-n2cccn2)cc1)N1CCCC1c1ccc2c(c1)OCCO2 (stereo unspecified),·,·,·,–,·,·
COCCNC(=O)[C@H]1C[C@H](Oc2ccccc2)CN1C(=O)NCC(C)C,·,·,·,–,·,·
Cc1c(C(=O)N2CCC(C(=O)Nc3ccc4c(c3)OCO4)CC2)oc2ccc(F)cc12,·,·,·,–,·,·
Cc1ccc(-c2csc(NC(=O)c3ccc(-c4ccccc4)cc3)n2)o1,?,?,22.4µM,·,–,?
O=C(O)C1CCN(C(=O)COc2ccc3c4c(c(=O)oc3c2)CCC4)CC1,–,–,–,–,50µM,?
COc1ccc(C2=CC3=C(Br)C(=O)C(C)(OC(=O)C4CCCC4)C(=O)C3=CO2)cc1 (stereo unspecified),?,50µM,–,·,–[12.7 µM],79µM
O=C(O)c1cc(=O)c2cccc(O)c2[nH]1,–,28.2µM,79.4µM!,–,–[2.33 µM],·
O=C(O)c1ccc(O)cn1,·,·,·,–,·,·
COc1cc(NS(=O)(=O)c2ccc(NC(C)=O)cc2)ncn1,–,–,–,–,?,–
CN(CCCNC(=O)c1nc2ccccc2c(=O)[nH]1)C(=O)c1ccccc1,·,·,·,–,·,·
COc1ccc(NC(=O)C2CC(=O)N(c3n[nH]c4ccccc34)C2)c(OC)c1 (stereo unspecified),·,·,·,–,·,·
CCCCn1c(Nc2ccccc2)nc2ccccc21,–,–,–,–,–,–
Cc1cccc(OCC(=O)Nc2nc(-c3ccncc3)cs2)c1,–,–,·,–,–[12.7 µM],–
Cc1cccc(N2CCN(C(=O)CSc3ccsc3[N+](=O)[O-])CC2C)c1 (stereo unspecified),–,?,–,–,?,40µM
SMILES,HP1b binding inh,JMJD2A Tudor inh,Sfp PPTase inh,ALOX12 inh,G9a block,BAZ2B inh
CCn1ncc(N2CCCC(CC(=O)NCCC3=CCCCC3)C2)cc1=O (stereo unspecified),·,·,·,–,·,·
O=C(Nc1cccc2ncccc12)C1CCCN(S(=O)(=O)c2ccc(Br)cc2)C1 (stereo unspecified),·,·,·,–,·,·
Cn1ncc2c(Nc3ccccc3Cl)nc(Nc3ccccc3Cl)nc21,–,–,–,–,–[2.33 µM],–
CC(C)CC(NC(=O)CC(C)(C)CC(=O)O)c1ccccc1 (stereo unspecified),·,·,·,–,·,·
Cn1c(NCCO)nc2c1c(=O)n(Cc1ccccc1F)c(=O)n2C,·,·,·,–,·,·
COc1cccc(Nc2nc(-c3ccc(CN(C)C(C)=O)cc3)cs2)c1,·,·,·,–,·,·
O=C(Nc1cccc(S(=O)(=O)NC2=NCCC2)c1)c1ccccc1F,–,–,·,–,·,·
Cc1cccc(CS(=O)(=O)c2cn(CC(=O)N3CCOCC3)c3ccccc23)c1,–,–,50.1µM,–,10µM,–
CCOC(=O)C1CCN(C(=S)NC(=O)c2cccs2)CC1,?,–,–,–,39.8µM,–
CN1CCN(C(=O)CCCN2C(=O)/C(=C/c3cccc(Br)c3)SC2=S)CC1,39.8µM,35.5µM,–,?,39.8µM,44.7µM
COC(=O)c1ccc(C2/C(=C(/O)c3ccc4c(c3)CC(C)O4)C(=O)C(=O)N2Cc2cccnc2)cc1 (stereo unspecified),–,?,–,·,70.8µM,–
C[S+](=O)([O-])N1CCCC2(C1)C(=NC1CCCC1)NC(=O)N2c1cc(F)cc(F)c1 (stereo unspecified),·,·,·,89.1µM,·,·
CCn1ncc(N2CCC(NC(=O)CCC3CCCCC3)CC2)cc1=O,·,·,·,–,·,·
C#CCOCCOCCOCCNc1nc(N2CCN(C(=O)CCCCCCCCCCNC(=O)[C@@H](CCC(=O)O)n3cc(CCCCCN)nn3)CC2)nc(N2CCN(C(=O)CCCCCCCCCCNC(=O)[C@H](CCCCN)n3cc(C[C@@H](C)CC)nn3)CC2)n1,–,56µM,·,·,–[2.33 µM],?
Cc1ccc2c(c1)-c1c(ssc1=S)C(C)(C)N2C(=O)CSC1=NCCS1,?,5.01µM,–,–,?,8.91µM
O=C(CC(C(=O)O)N1CCOCC1)Nc1ccc(Cl)cc1 (stereo unspecified),–,45µM,–,–,?,–
CCC(C)(C)c1ccc(OCCCC[n+]2cccc(C)c2C)c(C(C)(C)CC)c1,–,–,45µM,–,·,–
Cc1[nH]c2ccccc2c1C(=O)C(=O)NC(C)c1ccccc1 (stereo unspecified),·,·,·,–,·,·
COC(=O)c1ccc([C@@H]2Nc3c(cccc3C(F)(F)F)[C@@H]3C=CC[C@@H]32)cc1,–,–,·,–,–,–
COCCOC(=O)C1=C(C)N=C2SC=C(CC(=O)NC3CC3)N2C1c1ccccc1C (stereo unspecified),·,·,·,–,·,·
COCCN(C(=O)CSc1nn(-c2ccc(F)cc2)c(=S)s1)c1c(N)n(CC(C)C)c(=O)[nH]c1=O,–,–,·,?,8.91µM,–
Cc1cc(C)nc(N2N=C(C(C)(C)C)CC2=O)n1,–,?,–,–,3.55µM,–
O=C(O)C1C2CCC(CC2)C1C(=O)N1CCN(Cc2ccc(F)cc2)CC1 (stereo unspecified),–,–,35µM,–,?,–
CC(=O)N1CCc2cc(Br)cc(S(=O)(=O)N3CCC(C(=O)O)CC3)c21,–,–,–,–,50µM,–
COc1cc(N2CCOCC2)ccc1C=C(C#N)C#N,–,–,–,–,–,–
SMILES,HP1b binding inh,JMJD2A Tudor inh,Sfp PPTase inh,ALOX12 inh,G9a block,BAZ2B inh
COc1cc(/C=C2/NC(=O)N(Cc3ccccc3F)C2=O)ccc1Oc1ccc([N+](=O)[O-])cn1,–,–,–,–,–,–
Cc1ccc(C(=O)NC(=S)NNC(=O)CC#N)cc1,–,?,–,–,8.91µM,–
CCOC(=O)C(=NC(C)C)NNc1cc(Cl)ccc1Cl,–,?,–,?,8.9µM,?
COc1cc(/C=C2\CC/C(=C\c3cc(OC)c(OC)c(OC)c3)C2=O)cc(OC)c1OC,–,?,–,–,–,–
O=c1nc2ccccc2c(NS(=O)(=O)c2ccc(Cl)cc2)n1-c1ccccc1,–,56µM,–,–,–[12.7 µM],–
CC(C)N(Cc1ccccc1)S(=O)(=O)c1cccc2nsnc12,·,·,·,–,·,·
